Where “and” joins values, the source holds several entries; their conditions need not be identical. Equal entries are not always repeated. About 83,000 compounds went through this panel and 20% of them were active in at least one assay; those are over-represented in the sample as a whole.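 Treatment: one concentration, 48 hours, 96-well format. Scoring: percent growth, with anything below 10 considered active.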 Calls of active or inactive are those of the source.
The compounds below were run on HL-60(TB) leukemia (assay: NCI-60 one-dose screen, 48 h (100 = growth as untreated, 0 = no growth, -100 = all killed)). Conditions: 10 µM unless noted.

SMILES | growth
Cc1cc(O)c2c(c1)C(=O)c1cc(O)cc(O)c1C2=O | 121% (inactive) and 83.6% (inactive)
COc1ccc(/C=N\NC(=O)CN2CCN(c3cc4c(cc3F)c(=O)c(C(=O)N/N=C/c3ccc(OC)c(OC)c3)cn4C3CC3)CC2)cc1OC | 1.29% (active)
COC(C(=O)[C@@H](O)[C@@H](C)O)[C@@H]1Cc2cc3cc(O[C@H]4C[C@@H](O[C@H]5C[C@@H](O)[C@H](O)C(C)O5)[C@H](O)C(C)O4)cc(O)c3c(O)c2C(=O)[C@H]1O[C@H]1C[C@@H](O[C@H]2C[C@@H](O[C@H]3C[C@@H](OC)[C@H](O)C(C)O3)[C@@H](O)C(C)O2)[C@H](O)C(C)O1 (some centres undefined) | 81.5% (inactive)
N#Cc1cccc(NC(=O)c2oc3ccccc3c2-c2cnn(-c3ccccc3)c2)c1 | -22.2% [50 µM] (active)
CCc1c(CC(=O)O)c2cc(C)ccc2n1Cc1ccc(Cl)cc1 | 89.3% (inactive) and 161% (inactive)
O=C1OC(c2ccccc2)=N/C1=C\c1ccccc1 | 113% (inactive)
CC1=CC(C)(C)NC(=S)N1c1ccc(Cl)cc1 | 94.7% (inactive) and 97.6% (inactive)
CN(CCn1sc(=O)n(Cc2ccccc2)c1=O)Cc1ccc2c(Cl)cc(Cl)c(O)c2n1 | 40.7% (inactive)
O=C(Nc1nc2ccc(F)cc2s1)c1cc(-c2ccc(F)cc2)n2nc(-c3ccccc3)cc2n1 | 92.9% (inactive)
Cn1cc(-c2nonc2-c2c[nH]c3ccc(Br)cc23)c2cc(Br)ccc21 | 54% (inactive)
C=C1C(=O)O[C@H]2[C@H]1CC/C(COC(=O)NCc1cc3ccccc3[nH]1)=C\CC[C@@]1(C)O[C@@H]21 | -51.4% (active)
O=C(NCc1ccc(Cl)cc1Cl)C1CCC(=O)N1c1cccs1 (centres undefined) | 99% (inactive)
N#CC1=C(N)Oc2cc(N)ccc2C1c1ccc(F)cc1 (centres undefined) | 88.9% (inactive)
Cc1cc(=O)n(Nc2ccccc2)c(O)c1C#N | 90.3% (inactive)
O=C(Nc1ccc(OCc2nnc(-c3ccccc3)o2)c(F)c1)Nc1ccc(Cl)c(Cl)c1 | 58.5% (inactive)
O=C(CO)C(O)C(O)C(O)C(O)CO (centres undefined) | 101% (inactive) and 102% (inactive)
O=C(O)c1ccc(-n2cc(CNc3ccc(Oc4ccccc4)cc3)c(-c3ccccc3)n2)cc1 | 92.5% (inactive)

SMILES | growth
CCCCNCCC(O)c1cc2ccc(C(F)(F)F)cc2c2cc(C(F)(F)F)ccc12 (centres undefined) | -62.1% (active)
COc1cccc2cc(-c3cc4ccccc4[nH]3)c(=NC(=O)c3ccc(Cl)cc3)oc12 | 72.1% (inactive)
N#C/C(=C\c1ccc(Br)cc1)n1nnc2cccc(F)c21 | -9.67% (active)
CC(C)(C#N)c1cc(F)cc(C(=O)Nc2cc(Nc3ncccc3-c3ncnc4nc[nH]c34)ccc2F)c1 | 13.9% (inactive)
CCC1S/C(=N\N=C(/C)c2ccco2)N(c2ccccc2)C1=O (centres undefined) | 106% (inactive)
O=C(N[C@@H]1CCCc2ccccc21)[C@H](CCC(=O)N1CCN(C2CCCCC2)CC1)N1C(=O)[C@@H](N2C(=O)OC[C@@H]2c2ccccc2)[C@H]1/C=C/c1ccccc1 | -8.1% (active)
O=C(Nc1ccc(Cl)c(Cl)c1)Nc1ccc(Cl)c(Cl)c1 | -56.8% (active) and 13% (inactive)
Nc1ccccc1NC(=O)c1ccc(CCCC(=O)Nc2ccc(C3CC3N)cc2)cc1 (centres undefined) | 24.6% (inactive)
Cc1ccc(/C=C/C(=O)c2ccc(N)cc2)c(C)c1 | 60.3% (inactive)
CCCCCCCOc1c(OC)cc(C2CC(=O)Nc3c2c(C)nn3-c2nc3ccccc3[nH]2)cc1OC (centres undefined) | 10.5% (inactive)
C=C(C)[C@@H]1CC[C@]2(CN)CC[C@]3(C)[C@H](CC[C@@H]4[C@@]5(C)CCC(N)[C@@](C)(CO)[C@@H]5CC[C@]43C)[C@@H]12 (some centres undefined) | -66.1% (active)
Cn1cc(-c2csc(-c3ccc(Cl)cc3)n2)c2cccnc21 | 7.96% [100 µM] (active)
O=S(=O)(O)c1ccc(Cl)c(Cl)c1 | 106% (inactive)
CC1Cc2ccccc2N1C(=O)c1ccc(C(=O)c2ccccc2)cc1 (centres undefined) | -11.1% (active)
Cc1ccc2nc(-c3c(N)n[nH]c3CCCO)[nH]c(=O)c2c1 | 108% (inactive)
CCCCN(CCCC)CC(C)(C)C(O)c1ccc(OC)c2ccccc12 (centres undefined) | 56.3% (inactive)
COc1cc(C(=O)n2nc(-c3cc(OC)c(OC)c(OC)c3)nc2N)cc(OC)c1OC | 67.7% (inactive)

Reference: PubChem BioAssay (NCI)
